# According to ChEMBL document CHEMBL4513139, “CO-ADD screening of University of Strathclyde (UK) compounds”:
# Entries with a potency or affinity are not part of this list.
# Key:
# Staphylococcus aureus = details: Concentration 32 ug.mL-1; ASSAY_TEST Inhibition of Bacterial Growth; detection method Absorption (OD600); MEDIA CAMHB; plate type 384well; NBS; CORNING #3640; time 18 hr
# Escherichia coli = details: Concentration 32 ug.mL-1; ASSAY_TEST Inhibition of Bacterial Growth; detection method Absorption (OD600); MEDIA CAMHB; plate type 384well; NBS; CORNING #3640; time 18 hr
Structure (SMILES),Inhibition (Staphylococcus aureus) [%],Inhibition (Escherichia coli) [%]
COC(=O)c1ccc(C(=O)Nc2cc(C(=O)Nc3cc(C(=O)NCCCN(C)C)n(C)c3)n(C)c2)cc1.O=C(O)C(F)(F)F,-1.58,-9.36
CN(C)CCCNC(=O)c1cc(NC(=O)c2cc(NC(=O)c3cc4ccccc4cn3)cn2C)cn1C.O=C(O)C(F)(F)F,20.5,-10.84
CN(C)CCCNC(=O)c1cc(NC(=O)c2cc(NC(=O)c3cc(NC(=N)N)cn3C)cn2C)cn1C.O=C(O)C(F)(F)F.O=C(O)C(F)(F)F,14.94,-3.99
COCCOC1CCN(C(=O)c2cc(NC(=O)c3cc(NC(=O)c4ccc(/C=C/c5ccc(OC)cc5)cc4)cn3C)cn2C)CC1.O=S(=O)(O)O,99.55,96.85
CCOC(=O)c1cc(NC(=O)c2cc(NC(=O)c3sc(N)nc3C(F)(F)F)cn2C)cn1C,23.52,-5.76
CC(=N)Nc1cc(C(=O)Nc2cc(C(=O)Nc3cc(C(=O)NCCN4CCOCC4)n(C)c3)n(C)c2)n(C)c1.O=C(O)C(F)(F)F.O=C(O)C(F)(F)F,23.57,-8.61
COC(=O)CCC(=O)Nc1cc(C(=O)Nc2cc(C(=O)NCCC(=N)N)n(C)c2)n(C)c1.O=C(O)C(F)(F)F,0.86,-6.39
CCOC(=O)CCC(NC(=O)c1ccc(NCc2cn(Cc3cnc(C)nc3N)nn2)cc1)C(=O)OCC (stereo not drawn),-1.1,-21.48
COC(=O)CCC(=O)Nc1cc(C(=O)Nc2cc(C(=O)NCCN3CCOCC3)n(C)c2)n(C)c1.O=C(O)C(F)(F)F,3.68,-5.38
CN(C)CCCNC(=O)c1cc(NC(=O)c2cc(NC(=O)c3cc(NC(=N)c4ccccc4)cn3C)cn2C)cn1C.O=C(O)C(F)(F)F.O=C(O)C(F)(F)F,0.44,-15.33
COc1cccc(C(=O)Nc2cc(C(=O)Nc3cc(C(=O)Nc4cn(CCCN(C)C)cn4)n(C)c3)n(C)c2)c1.O=C(O)C(F)(F)F,20.04,-11.39
COC(=O)c1ccc(C(=O)Nc2cc(C(=O)Nc3cc(C(=O)NCCN4CCOCC4)n(C)c3)n(C)c2)cc1.O=C(O)C(F)(F)F,12.57,-5.56
CC(C)c1sc(N)nc1C(=O)Nc1cc(C(=O)Nc2cc(C(=O)NCCN3CCOCC3)n(C)c2)n(C)c1.O=C(O)C(F)(F)F,1.1,-18.06
Cc1ncc(Cn2cc(CC(N)C(=O)O)nn2)c(N)n1.Cl (stereo not drawn),-6.04,-16.87
COCCOC1CCN(C(=O)c2cc(NC(=O)c3cc(NC(=O)c4ccc(/C=C/c5cnc6ccccc6c5)cc4)cn3C)cn2C)CC1,5.5,7.07
CN(C)CCCNC(=O)c1cc(NC(=O)c2cc(NC(=O)CCC(=O)O)cn2C)cn1C.O=C(O)C(F)(F)F,5.68,-8.32
Cn1cc(NC(=O)c2cc(NC(=O)CCC(=O)O)cn2C)cc1C(=O)NCCN1CCOCC1.O=C(O)C(F)(F)F,-10.46,-3.43
COc1cccc(C(=N)Nc2cc(C(=O)Nc3cc(C(=O)Nc4cc(C(=O)NCCCN(C)C)n(C)c4)n(C)c3)n(C)c2)c1.O=C(O)C(F)(F)F.O=C(O)C(F)(F)F,-1.63,-2.32
Cc1ncc(CO)c(N)n1,1.81,-19.21
CCOC(=O)c1cc(NC(=O)c2cc(NC(=O)c3nc(N)sc3CCC(C)C)cn2C)cn1C,16.22,-10.89
COC(=O)CCC(=O)Nc1cc(C(=O)Nc2cc(C(=O)NCCCN(C)C)n(C)c2)n(C)c1.O=C(O)C(F)(F)F,5.2,-12.96
CC(C)c1sc(NC(=O)c2cc(NC(=O)c3cc(NC(=O)c4cnc(Cl)c(Cl)c4)cn3C)cn2C)nc1C(=O)NCCCN(C)C.O=C(O)C(F)(F)F,50.09,-19.66
CC(C)CCn1cc(NC(=O)c2cc(NC(=O)c3cc(NC(=N)c4ccccc4)cn3C)cn2C)cc1C(=O)NCCCN(C)C.O=C(O)C(F)(F)F.O=C(O)C(F)(F)F,22.24,-19.15
CC(C)CCc1sc(NC(=O)c2cc(NC(=O)c3ccc(/C=C/c4cc5ccccc5nc4On4nnc5ccccc54)cc3)cn2C)nc1C(=O)NCCN1CCOCC1.O=C(O)C(F)(F)F,-16.43,-13.53
CC(C)CCc1sc(N)nc1C(=O)Nc1cc(C(=O)Nc2cc(C(=O)NCCN3CCOCC3)n(C)c2)n(C)c1.O=C(O)C(F)(F)F,26.32,-8.65
CC(C)CCc1sc(NC(=O)c2cc(NC(=O)c3cc(NC(=O)CCC(=O)O)cn3C)cn2C)nc1C(=O)NCCCN(C)C.O=C(O)C(F)(F)F,3.82,-16.63
Cc1ccc(S(=O)(=O)NCCc2cn(Cc3cnc(C)nc3N)nn2)cc1,16.06,-13.92
CC(C)c1sc(N)nc1C(=O)Nc1cc(C(=O)NCCN2CCOCC2)n(C)c1.O=C(O)C(F)(F)F,4.82,-3.07
CC(C)CCc1sc(NC(=O)c2cc(NC(=O)c3cc(NC(=O)c4ccc(C(=O)O)cc4)cn3C)cn2C)nc1C(=O)NCCCN(C)C.O=C(O)C(F)(F)F,8.57,-17.53
